Screening data as filed in PubChem BioAssay.
Only a selection was taken, and hits are over-represented in it overall.
Vaccinia pol inh = blocks vaccinia virus processive DNA synthesis; in vitro processive DNA synthesis, absorbance read-out; active compounds read low; normalized absorbance, % (no concentration beside the values); AID 493162; actives 0.94% (n = 46,000); in the data active = normalized absorbance mostly below about 85%, no sharp cut-off; inactive = mostly above about 86%
An asterisk follows results filed as active.

SMILES	Vaccinia pol inh
CCSc1nc2ccccc2n1CC(=O)O	101
Cc1cc(NCc2cccnc2)c2ccc(Cl)cc2n1	103
O=c1c2ccccc2c2ccccc2c(=O)n1Cc1ccco1	100
CC1CCN(CCCNC(=O)c2cc3c(=O)n(C)c4ccccc4c3s2)CC1	59*
COc1ccc(C#CC(=O)O)cc1	93
Oc1ccc(CNCC2NCCc3ccccc32)cc1Cl (stereo unspecified)	98
Cc1cc(N)cc2[nH]c(-c3ccc(N)cc3)nc12	60*
O=C(O)c1ccc2c(c1)N(Cc1ccc(F)cc1)C(=O)/C(=C\c1ccccc1)S2	57*
CNC(=O)CN1C(=O)/C(=C/c2ccccc2C)Sc2ccccc21	101
Cc1ccc2c(Sc3ccc(Cl)cc3)c(C(=O)O)[nH]c2c1	57*
Cc1ccc(CSC2=NS(=O)(=O)c3ccccc32)cc1	102
CCn1c2ccccc2c2cc(C=Nc3cccc(C#N)c3)ccc21	77*
Cc1ccc(-n2ncc3c(=O)n(-c4ccc(F)c(Cl)c4)c(-c4ccco4)nc32)cc1	105
C(=NCc1cccnc1)c1ccc2c(c1)OCO2	106
COc1ccc(S(=O)(=O)N2CCN=C2SC)cc1	115
Cc1c(SCC(C)C)cc(N2C(=O)c3ccccc3C2=O)cc1S(=O)(=O)c1ccccc1	98
COc1cc(N=c2scc(-c3ccc(S(=O)(=O)N4CCCC4)cc3)n2C)c(OC)cc1Cl	100
COc1ccc(S(=O)(=O)n2cnc3cc(C)c(C)cc32)cc1OC	98
O=C(/C=C1/Sc2ccccc2N(Cc2ccc(F)cc2)C1=O)NCc1ccccc1	104
O=C(c1[nH]c2ccccc2c1Sc1ccc(Cl)cc1)N1CCCC1	97
O=C(N1CCOCC1)C12CC3CCC(CC(C3)C1)C2	90
Cn1c(-c2ccc3ccccc3n2)[n+](C)c2ccccc21	100
Cc1cc(Nc2ccc(O)cc2)c2ccccc2n1	84
Nc1c(C(=O)c2ccccc2)sc2nsc(SCCN3CCCC3)c12	98
CCCC[C@@H](C=O)NC(=O)[C@H](CC(C)C)NC(=O)[C@H](CC(C)C)NC(C)=O	99
SMILES	Vaccinia pol inh
O/N=C/C1=C(Cl)c2ccccc2CC1	78*
Cc1c(C)n(Cc2ccccc2)c2ccc(C(=O)OCCN3CCOCC3)cc12	98
Cc1nnc(Sc2cc(C(=O)NCCCN3CC(C)CC(C)C3)c3ccccc3n2)s1 (stereo unspecified)	69*
CCN1CN=C(SCc2cccc(C#N)c2)NC1	69
CCOc1ccc2nc(NC(=O)C(CC)CC)sc2c1	98
Nc1nccc(-c2ccccc2OCc2ccc(Cl)cc2)n1	99
Cc1onc(C(=O)N(C)C)c1-c1ccnc(=S)[nH]1	88*
Cc1ccc(-c2cc3cc(C)c(C#N)c(N4CCCCCC4)n3c2)cc1	102
CCCNC(=O)c1ccc2ccccc2c1	106
Cc1cccc2oc(-c3ccc(N=Cc4cc(C(=O)O)ccc4O)cc3)nc12	100
COc1ccc(C(=O)CSC2=NCCCCCC2)cc1	65*
O=C(Cc1ccccc1)c1ccccc1	104
CCOC(=O)N1CCC(N=Cc2ccc(OC(C)C)cc2)CC1	99
Cc1cc(SCC(=O)N2CCCCC2)nc2ccccc12	106
Cc1nc(Oc2ccc(NC(=O)c3ccccc3)cc2)c2c3c(sc2n1)CCC3	100
CCCCC(CC)CNc1nc(=S)[nH]c2ccccc12 (stereo unspecified)	100
O=C(O)CCc1ccc(-c2cccs2)n1-c1ccccc1C(F)(F)F	100
Cc1nn(C(C)(C)C)c(OC(=O)c2ccccc2)c1Sc1ccccc1	88
O=C(CC(SCc1ccc(Cl)cc1)C(=O)O)c1ccc(Cl)cc1 (stereo unspecified)	97
CCOC(=O)c1cnc2c(ccc3ccccc32)c1NC1CC(C)(C)NC(C)(C)C1	58*
CCn1c2ccccc2c2cc(C=Nc3ccc(C)cc3O)ccc21	91
CCC(CC)c1nc(Nc2ccccc2)c2ccccc2n1	100
CC(=O)Oc1cccc(/C=C2\N=C(c3ccco3)OC2=O)c1	98
O=C(COc1cc(O)c2c(=O)cc(-c3ccccc3)oc2c1)c1ccccc1	100
Cc1cc2nc(-c3ccc(Cl)nc3)[nH]c2cc1C	101
SMILES	Vaccinia pol inh
Brc1ccccc1C=Nc1cccc2cnccc12	81
CCOC(=O)c1sc(=S)n(-c2ccc(OC)cc2)c1C	100
CCOC(=O)Cn1nc(-c2ccccc2)c2cnc3ccc(CC)cc3c21	92
CCN(Cc1ccccc1)C(=O)c1ccc2c(Cl)c3c(nc2c1)CCCC3	99
Cc1[nH]nc2c1C(c1ccc3ccccc3c1)CC(=O)N2 (stereo unspecified)	94
COc1ccc2oc(=O)c(C(=O)NC3=C(C#N)CCC3)cc2c1	100
COc1ccc(CC(CC(=O)O)C(=O)O)cc1 (stereo unspecified)	100
CCOc1ccc2nc(NN)sc2c1	22*
O=C(O)c1ccc(CSCc2c(F)cccc2Cl)o1	94
c1cc2nncn2nc1N1CCOCC1	100
O=C(c1cccc(F)c1F)N1CCCCC1	97
COC(CNC(=O)c1ccc2c(c1)N(Cc1ccc(Cl)cc1)CCS2)OC	94
Cc1nc2ccccc2nc1SCC(=O)N1CCCC1	99
O=C(CCn1c(=O)sc2ccccc21)Nc1ccon1	100
CCCCC(=O)c1ccc(O)cc1	110
O=C(COc1cccc2c1CCN(Cc1ccc(Br)cc1)C2=O)N1CCOCC1	100
COc1ccc(N=Cc2cn(-c3ccc(OC)cc3)cc2C=Nc2ccc(OC)cc2)cc1	68
COc1ccc(OC)c(Nc2nc3nonc3nc2N2CCC(C)CC2)c1	100
Cc1cccc(N(Cc2cc(=O)n3ccccc3n2)C2=NC3CS(=O)(=O)CC3S2)c1 (stereo unspecified)	101
Cc1ccc(S(=O)(=O)NC(=O)N2CCCN(c3ccc(C(F)(F)F)cn3)CC2)cc1	92
COc1ccc2c(c1)c1ncn(CCc3ccc(Cl)cc3)c(=O)c1n2C	98
CSc1ncc(C(=O)NCc2ccccc2)c(C)n1	99
Cc1ccccc1C=Nc1ccccc1C#N	100
COc1ccc(C(=O)CSc2ncccn2)cc1	103
CC(C)(C)C(=O)CSc1nc(N)c(C#N)c(-c2cccs2)c1C#N	100
SMILES	Vaccinia pol inh
CCCC(=O)N(CC)Cc1cc2cc(OC)ccc2[nH]c1=O	104
COC(=O)CNC(=O)c1cc2c(=O)[nH]c3ccccc3c2s1	97
Cc1cccc2nc(CSC(=S)NCc3cccnc3)cn12	72*
O=C(CCS(=O)(=O)c1ccc(Br)s1)NC1CCCC1	101
COc1cc2c(cc1OC)C1=C(C#N)COCN1CC2	100
Cc1ccc(N2C(=O)Nc3ccccc3C2(O)C(=O)NC2CCCC(C)C2C)cc1C (stereo unspecified)	96
CC(=O)Nc1ccc2c(c1)C1C=CCC1C(c1cccc(Cl)c1Cl)N2 (stereo unspecified)	100
CC[C@H](C)[C@H](N)C(=O)N[C@@H](CC(N)=O)C(=O)N[C@@H](CC(C)C)C(=O)N[C@@H](CCCCN)C(=O)N[C@@H](C)C(=O)N[C@@H](CC(C)C)C(=O)N[C@@H](C)C(=O)N[C@@H](C)C(=O)N[C@@H](CC(C)C)C(=O)N[C@@H](C)C(=O)N[C@@H](CCCN)C(=O)N[C@@H](C)C(=O)N[C@@H](CC(C)C)C(=O)N[C@@H](CC(C)C)C(N)=O	45*
O=C(Sc1ccc(Cl)cc1)c1ccc(-c2cccs2)s1	99
Cc1c(CC(=O)O)c(=O)oc2c(C)c3occ(-c4ccc(Br)cc4)c3cc12	65*
COc1ccc2c(C)cc(SCC#N)nc2c1	84*
COc1ccc(Nc2nc(N3CCN(C)CC3)nc3ccccc23)c(OC)c1	53*
O=C(Nc1ccccc1-c1nc2ccccc2[nH]1)C1=COCCO1	92
O=C(Nc1cccc(-c2nc3ccccc3[nH]2)c1)C1=COCCO1	87
Cc1[nH]c2ccccc2c1SCCNC(=O)c1ccccc1	100
CCOC(=O)CCc1ccc(OCc2c(C)c(C)c(C)c(C)c2C)cc1	96
O=C(CSC1=NCCN1)NC(c1ccccc1)c1ccccc1	90
CCNc1cc(N)[n+](CC)c2n[nH]c(/N=C/c3cc(Cl)cc(Cl)c3O)c12	69*
COc1ccc2c(c1)c(C(=O)CSc1ccccc1)c(C)n2C	95
